Experimental data published in PubChem BioAssay (NCATS).
Active and inactive are the calls of the source. Calls follow the shape of the dose curve; as a rule, active = well fitted activation curve with a large enough effect; inconclusive = small, poorly fitted or top-dose-only effect; inactive = no such curve, though single readings can be large or run the other way.

biological target: Cytochrome P450 3A4 (Homo sapiens) (UniProt P08684); experiment: qHTS Assay for Activators of Cytochrome P450 3A4 (AID 885); settings: recombinant CYP3A4, Luciferin-PPXE luminescence, 60 min; series mostly up to 57.1 µM; activity change, positive = activation: at the top concentration; also: nearly all actives have a fitted effect of over 65% in size
Sequence (P08684 whole entry, looked up): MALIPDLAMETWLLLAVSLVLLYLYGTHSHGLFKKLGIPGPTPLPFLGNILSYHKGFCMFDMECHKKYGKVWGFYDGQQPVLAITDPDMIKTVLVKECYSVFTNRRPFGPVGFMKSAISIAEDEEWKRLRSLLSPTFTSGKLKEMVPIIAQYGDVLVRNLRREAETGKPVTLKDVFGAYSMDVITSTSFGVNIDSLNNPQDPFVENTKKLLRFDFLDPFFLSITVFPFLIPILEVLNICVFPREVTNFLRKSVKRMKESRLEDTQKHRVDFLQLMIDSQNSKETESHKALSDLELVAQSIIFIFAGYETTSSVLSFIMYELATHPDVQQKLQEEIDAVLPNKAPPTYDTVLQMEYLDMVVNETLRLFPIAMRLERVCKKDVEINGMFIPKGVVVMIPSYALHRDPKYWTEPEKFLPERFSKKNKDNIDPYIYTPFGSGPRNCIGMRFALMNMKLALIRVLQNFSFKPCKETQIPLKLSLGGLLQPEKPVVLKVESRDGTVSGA
Method: NIH Molecular Libraries Screening Centers Network [MLSCN]
NIH Chemical Genomics Center [NCGC]
The P450 gene superfamily is involved in the metabolism and clearance of xenobiotics. This assay used human CYP3A4 to measure the dealkylation of luciferin-6' phenylpiperazinylyl (Luciferin-PPXE; […]) to luciferin. The luciferin is then measured by luminescence after the addition of a luciferase detection reagent. Luciferin-PPXE concentration in the assay was equal to its KM for CYP3A4. Inhibitors and some substrates limit the production of luciferin, and decrease measured luminescence; activators increase the production of luciferin and luminescence.
NCGC Assay Protocol Summary:
Two uL of enzyme and substrate mix (final concentrations: 20nM CYP3A4, 25uM Luciferin-PPXE, 200mM KPO4) were dispensed into a white, solid bottom 1536-well microtiter plate. 23nL of compound was transferred by a pin tool. The plate was incubated at RT for 10 min. Two uL of an NADPH regeneration solution (Promega supplied reagent) was dispensed and the reaction was allowed to continue for 60 min at RT. Then the reaction was stopped by reconstituted luciferin detection buffer. After another 20 min of incubation the plate was read on the ViewLux (Perkin Elmer) at 60 sec exposure and 2x2 binning. This protocol was carried out with Promega-Glo reagents and further information can be found at http://www.promega.com/tbs/tb325/tb325.pdf. Data were normalized to the to AC100 inhibition (57 uM ketoconazole).
Keywords: P450, CYP2D6, Luciferase, MLSMR, MLSCN, NIH Roadmap, qHTS, NCGC
Potency is read from the fitted curve at half-maximal effect.

| SMILES | activity change, positive = activation | Potency |
| --- | --- | --- |
| CC(=O)[C@@H]1CC[C@@H]2[C@@H]3CC=C4C[C@H](OS(=O)(=O)O)CC[C@@]4(C)[C@H]3CC[C@]21C | -36.2% (inactive) | – |
| COC(C)C(O)(C(=O)OC1=CCN2CC[C@H](O)[C@H]12)C(C)C (stereo not given in full) | -33% (inactive) | – |
| CC(=O)Oc1c2c(c(CC=C(C)C)c3c1C(=O)C1=CC4CC5C(C)(C)OC(C/C=C(\C)C(=O)O)(C4=O)[C@]15O3)OC(C)(CCC=C(C)C)C=C2 (stereo not given in full) | -94.7% (inactive) | – |
| CC(C)=CCCC(C)C1CC[C@@]2(C)C3=C(CC[C@@]12C)C1(C)CCC(O)C(C)(C)C1CC3 (stereo not given in full) | -76.1% (inactive) | – |
| [Cd+2].[Cl-].[Cl-] | -39.2% (inactive) | – |
| C[C@@]12CC[C@@H]3[C@H](CCC4=CC(=O)CC[C@]43C)[C@@H]1CC[C@@H]2C(=O)Cn1cnc2c(=S)nc[nH]c21 | – | 3.16 µM (active) |
| CC(=O)[O-].CC(=O)[O-].O.O.[Cd+2] | -31.5% (inactive) | – |
| O=C(OCC1CO1)C1CCCCC1C(=O)OCC1CO1 (stereo not given) | -51.4% (inactive) | – |
| CC(C)CC(N)C1(c2ccc(Cl)cc2)CCC1 (stereo not given) | -102% (inactive) | – |
| COC(=O)[C@]1(C)C[C@H]1[C@H](NP(=O)(c1ccccc1)c1ccccc1)c1ccccc1 | -42.9% (inactive) | – |
| CCCC/C(C)=C/[C@@H](NP(=O)(c1ccccc1)c1ccccc1)c1ccccc1 | -92.9% (inactive) | – |
| Cc1c(N)cccc1N | -50.9% (inactive) | – |
| CCC1C(=O)OC[C@H]1Cc1cncn1C (stereo not given in full) | -68.1% (inactive) | – |
| COC(=O)[C@@H]1C[C@@]2(O)[C@H](O)[C@H](O)[C@H](O)C[C@H]2N1Cc1cccnc1 | -31.1% (inactive) | – |
| Cc1cccc2c3c(ccc12)C1=C(C(=O)C3=O)C(C)CO1 (stereo not given) | -32.4% (inactive) | – |
| CC1(C)C(C(Cl)Cl)C2(Cl)C(Cl)C(Cl)C1(Cl)C2(Cl)Cl (stereo not given) | -86.4% (inactive) | – |
| COC(=O)[C@@H]1C[C@@]1(C)[C@@H](NP(=O)(c1ccccc1)c1ccccc1)c1ccccc1 | -70.3% (inactive) | – |
| Nc1ccc(Cl)cc1Cl | -32.9% (inactive) | – |
| CN(CCc1ccc(Cl)c(Cl)c1)[C@H]1CCCC[C@H]1N1CCCC1 | -61.3% (inactive) | – |
| COc1cc2c3cc1Oc1c(OC)c(OC)cc4c1[C@@H](Cc1ccc(O)c(c1)Oc1ccc(cc1)C[C@@H]3N(C)CC2)N(C)CC4 | -73.7% (inactive) | – |

| SMILES | activity change, positive = activation | Potency |
| --- | --- | --- |
| COC(=O)[C@@]1(Cc2ccc(F)cc2)[C@H]2c3cc(C(=O)N(C)C)[nH]c3C[C@H]2CN1C(=O)c1ccccc1 | -95.7% (inactive) | – |
| CC(=O)Oc1ccc2c(c1)CCC1C2CC[C@]2(C)C(OC(C)=O)CCC12 (stereo not given in full) | -35.4% (inactive) | – |
| COC(=O)[C@@H]1C[C@H]2CC[C@H](O)C[C@H]2N1CC1CC1 | -51.6% (inactive) | – |
| C=C(CC1(CNP(=O)(c2ccccc2)c2ccccc2)CC1)c1ccccc1 | -84.4% (inactive) | – |
| COc1c(-c2ccccc2)oc2c(ccc3occc32)c1=O | -96.4% (inactive) | – |
| C[C@H](N)c1cccc(Cl)c1Cl | -61.1% (inactive) | – |
| CC(C)[C@]1(NC(=O)[C@@H]2C=C3c4cccc5[nH]cc(c45)C[C@H]3N(C)C2)O[C@@]2(O)C3CCCN3C(=O)[C@H](Cc3ccccc3)N2C1=O (stereo not given in full) | -93.1% (inactive) | – |
| COc1ccc2[nH]c3c(c2c1)CCN=C3C | -37.6% [at 25.6 µM] (inactive) | – |
| CN(C)C1C(=O)C(C(N)=O)=C(O)[C@@]2(O)C(=O)C3=C(O)c4c(O)cccc4[C@@](C)(O)C3C[C@@H]12 (stereo not given in full) | -72.5% (inactive) | – |
| COc1c2c(c(CC=C(C)C)c3oc(=O)c(-c4ccc(O)cc4)c(O)c13)OC(C)(C)C=C2 | -45.9% (inactive) | – |
| C=C[C@@H]1C[C@@]1(C)[C@@H](NP(=O)(c1ccccc1)c1ccccc1)c1ccccc1 | -110% (inactive) | – |
| COc1cc2c(cc1OC)[C@@H]1C(=O)c3ccc(OC)c(CC=C(C)C)c3OC1CO2 (stereo not given in full) | -78.7% (inactive) | – |
| C[C@@]1([C@@H](NP(=O)(c2ccccc2)c2ccccc2)c2ccccc2)C[C@H]1CCO | -87.2% (inactive) | – |
| CN1C[C@@H](CO)C=C2c3cccc4[nH]cc(c34)CC21 (stereo not given in full) | -55.4% (inactive) | – |
| CCCN1CCc2cccc3c2[C@@H]1Cc1ccc(O)c(O)c1-3 | -34.5% (inactive) | – |
| CCCN1[C@@H]2C[C@@H](O)CC[C@@H]2C[C@H]1C(=O)OC | -45.5% (inactive) | – |
| CCC(C)C(=O)OC1C[C@@]2(C)C(c3ccoc3)OC(=O)CC23OC2(C)OC34C(OC(=O)C(C)C)[C@]3(O)C(OC(=O)C5(C)OC5C)[C@]5(C)CC3(O)[C@](C)(C5CC(=O)OC)C14O2 (stereo not given in full) | -112% (inactive) | – |
| Cc1ncc(CN2CC=C(c3ccccc3)CC2)c(N)n1 | -46% (inactive) | – |
| CC(C)=CCC1=C(O)c2ccccc2C(=O)C1=O | -56.9% (inactive) | – |
| CC(=O)[C@@H]1CC[C@@H]2[C@@H]3CCC4=CC(=O)CC[C@@]4(C)[C@H]3CC[C@]21C | – | 3.98 µM (active) |
